# D2 ag-1: agonists of human D2 dopamine receptor (beta-arrestin); P14416; DiscoveRx PathHunter D2 beta-arrestin, luminescence, 90 min; 100% = 57 uM dopamine signal; activation, % (concentration not given with the values); 360,000 compounds, 0.084% hits; AID 624465; in the data active = activation above about 40%; inconclusive = between about 15% and that limit
# Target sequence (P14416 whole entry, looked up): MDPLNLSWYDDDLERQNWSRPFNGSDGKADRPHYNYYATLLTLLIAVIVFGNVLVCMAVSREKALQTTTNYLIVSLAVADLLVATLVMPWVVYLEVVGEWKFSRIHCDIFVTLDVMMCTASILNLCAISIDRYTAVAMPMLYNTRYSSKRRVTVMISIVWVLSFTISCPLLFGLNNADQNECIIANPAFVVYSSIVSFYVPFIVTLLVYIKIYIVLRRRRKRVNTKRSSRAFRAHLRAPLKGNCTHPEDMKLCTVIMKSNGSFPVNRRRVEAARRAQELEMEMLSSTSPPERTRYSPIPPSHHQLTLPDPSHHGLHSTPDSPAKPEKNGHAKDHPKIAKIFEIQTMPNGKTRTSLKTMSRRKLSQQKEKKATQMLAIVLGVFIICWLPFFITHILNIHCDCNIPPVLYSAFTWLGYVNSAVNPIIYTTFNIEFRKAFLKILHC
#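 DiscoveRx PathHunter D2 beta-arrestin cells (2,100/well) attached overnight, then compound-stimulated 90 min at 37 C in HBSS/10 mM HEPES/0.1% Tween-20 buffer; beta-galactosidase complementation read by luminescence after 1 h at ambient temperature. Dopamine 57 uM final (EC100) as control.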
# D2 ag-2: agonists of human D2 dopamine receptor; P14416; HEK293 T-REx D2 cells, calcium flux agonist mode; activation, % at 2 µM; 340,000 compounds, 0.53% hits; AID 485358;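 active = activation over 3 SD above normal in the single-dose calcium agonist read, cut at about 30% in these data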
#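 In this primary screen, compounds producing a positive calcium signal within 180 s of addition to tetracycline-induced, force-coupled HEK293 Trex D2 cells are flagged; cells are dye-loaded with a no-wash calcium kit beforehand.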
# D2 PAM-1: positive allosteric modulators of human D2 dopamine receptor | DiscoveRx D2 beta-arrestin cells, luminescence, 90 min; 100% = 57 uM dopamine signal | P14416 | potentiation, % (no concentration beside the values) | 360,000 compounds, 0.23% hits; in the data active = potentiation above about 50%; inconclusive = mostly about 30% to 49%
#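 PathHunter beta-arrestin assay in DiscoveRx D2 cells. Compounds were added with an EC20 of dopamine (50 nM final) for 90 min at 37 deg C. Luminescence was read 1 h after detection reagent, with 57 uM dopamine as the EC100 control.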
# D2 antag: antagonists of human D2 dopamine receptor. AID 485344. P14416. inhibition, % at 10 µM. HEK293 TREx D2 cells, calcium flux, dopamine EC80. 340,000 compounds, 2% hits; in the data active = inhibition above about 30%; inactive = below that, where a call was filed
#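 Calcium mobilization kinetics were recorded at 1 s intervals in tetracycline-induced HEK293 T-REx D2 cells, first for 180 s after compound addition and then 180 s after EC80 dopamine.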
# D2 PAM-2: positively modulates the human D2 dopamine receptor allosterically; 340,000 compounds, 0.34% hits; HEK293 T-REx D2, calcium flux, EC20 dopamine potentiation; potentiation, % at 10 µM; P14416;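 active = potentiation over 3 SD above the plate norm, cut at about 30% in these data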
#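 Tetracycline-induced HEK293 T-REx cells force-coupled to calcium signalling expressed D2; compounds were pin-added after a 10 s baseline, read kinetically 180 s, then an EC20 dopamine challenge followed with a further 180 s calcium read.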
# Hits are given with their value; - = inactive; ? = inconclusive; . = not tested or not shown. Most compounds without a hit are left out; they make up all but 2.4% or so of the library.
SMILES,D2 ag-1,D2 ag-2,D2 PAM-1,D2 antag,D2 PAM-2
CCOC(=O)C1CCN(C(=O)CCc2nc3ccccc3[nH]2)CC1,-,-,-,60.6,-
CCOc1ccc(NC(=O)CCn2c(=O)[nH]c3ccsc3c2=O)cc1,-,-,-,-,36
CC(=O)Nc1cccc(NC(=O)CSc2nccn2C2CCCC2)c1,.,-,.,.,-
Cc1sc2nc3ccc(N4CCCCC4)nn3c(=O)c2c1C,-,-,-,36.9,-
CC1CCN(CCCCOc2ccc(Br)cc2)CC1,-,-,-,-,-
Cc1ccsc1C(C(=O)NCc1ccccc1)N(C(=O)c1csnn1)c1ccccc1 (stereo not drawn),-,-,-,33,-
O=C(CCC(=O)Nc1ccc(Br)cc1)N/N=C/c1ccccc1F,-,-,-,-,-
C=CCOC(=O)C1=C(C)OC(N)=C(C#N)C1c1c(C)nn(-c2ccccc2)c1Cl (stereo not drawn),-,-,-,44,-
O=C(Cn1c(=O)[nH]c2ccccc2c1=O)N1CCN(Cc2ccc3c(c2)OCO3)CC1,-,-,-,-,-
Cc1c(C(=O)NCc2ccc(OC(C)C)cc2)sc2ncnc(N(C)C3CCCCC3)c12,.,.,.,.,-
CCCN1CNC(=S)N(c2ccc(C(=O)OCC)cc2)C1,-,-,-,-,-
CCOc1ccc(NC(=O)CN(C)c2nnnn2-c2ccccc2)cc1OCC,-,-,-,35,-
Cn1c(=O)cc(OCC(=O)N2CCN(c3ccc(F)cc3)CC2)c2ccccc21,.,-,.,.,-
CC(C)[C@H](NC(N)=O)C(=O)NCCc1ccc(Cl)cc1,-,-,-,-,-
Cc1ccc(C2CC(c3ccccc3)=NN2c2ccccc2)o1 (stereo not drawn),-,-,-,35.6,-
O=C(CSc1nnc(-c2cccc(F)c2)c(-c2cccc(F)c2)n1)NC1CCCCC1,.,.,.,.,-
COc1ccc(CCNCc2c(C(=O)O)c(C)n(Cc3cccc(Cl)c3)c2C)c(OC)c1OC,.,-,.,.,-
COc1ccc(NC(=O)Cn2c(=O)n(CCCC(=O)NCc3ccccc3OC)c(=O)c3ccccc32)cc1Cl,.,-,.,.,-
Cc1ccccc1NC(=O)Nc1nnc(CC(=O)NCc2ccccc2)s1,-,-,-,31,-
CCCCN(C(=O)C1CC(=O)N(c2ccc(C)cc2)C1)c1c(N)n(CCC)c(=O)[nH]c1=O (stereo not drawn),-,-,-,37.9,-
Cc1ccc(S(=O)(=O)N(C)C)cc1NC(=S)Nc1ccc2[nH]c(=O)[nH]c2c1,-,-,-,49,-
CCO[C@H]1OC(C(=O)N2CCCCCCC2)=C[C@@H](c2csc3ccccc23)[C@@H]1CCCO,-,-,-,-,-
CCOc1ccccc1NC(=O)CSc1nnnn1-c1ccc(C(=O)OC)cc1,-,-,-,50,-
CCN1C(=O)/C(=C/c2ccc(N3CCCC3)cc2)NC1=S,-,59.4,-,-,-
O=C(Nc1ccccc1Br)C(Cc1ccccc1)NS(=O)(=O)c1cccc2nsnc12 (stereo not drawn),.,-,.,.,-
SMILES,D2 ag-1,D2 ag-2,D2 PAM-1,D2 antag,D2 PAM-2
C=CCc1ccc(OCCCCN2CCC(C)CC2)c(OC)c1,-,-,-,-,-
O=C(c1ccc(F)cc1)C1CCN(Cc2cn[nH]c2-c2ccc(F)cc2)CC1,-,-,-,94,-
CCOC(=O)C1CCCN(Cc2ccc(OCC)cc2)C1 (stereo not drawn),-,41.8,-,-,-
Cc1ccc(NC(=O)CSCC#N)cc1,-,-,-,87,-
COC(=O)c1cc2c(=O)c3ccccc3oc2nc1/C=C/N(C)C,-,40,-,-,-
Clc1cc(Br)ccc1OCCn1ccnc1,-,-,-,-,-
Cc1ccc(S(=O)(=O)N2CCN(C(=O)COC(=O)CNC(=O)c3ccccc3)CC2)c(C)c1,-,-,-,32.7,-
O=C(O)CCC(=O)N1CCN(Cc2ccc3c(c2)OCO3)CC1,-,-,-,-,-
COc1ccc(C2CN=NC23CCCc2ccccc2C3=O)cc1 (stereo not drawn),-,-,64,-,-
O=C(Cc1cccs1)NCCCc1ccccc1,-,-,-,69.4,-
COc1ccc(C(=O)NCCn2cc(SCc3ccc(C(F)(F)F)cc3)c3ccccc32)cc1OC,.,-,.,.,-
COc1ccc(NC(=O)c2nc3nc(C)cc(C(F)F)n3n2)c(C)c1,.,-,.,.,-
Cc1c(C(=O)Nc2ccc(F)c(F)c2)oc2ccc(S(=O)(=O)N(C)C3CCCCC3)cc12,.,-,.,.,-
Cc1ccc(S(=O)(=O)N(C)C)cc1NC(=O)C1CCCC1,-,-,-,-,-
COc1cc(OC)c(NC(=O)C2CCCN(c3ncnc4c3nc3n4CCCCC3)C2)cc1Cl (stereo not drawn),.,-,.,.,-
COc1ccc(/C=N/NC(=O)COc2ccccc2-c2ccccc2)cc1,-,-,-,39,-
CC(=O)c1ccccc1OCCOc1ccccc1C(C)=O,-,-,-,-,-
CCCCN(CCCC)S(=O)(=O)c1ccc2oc(C(=O)NCc3ccccc3)c(C)c2c1,.,-,.,.,-
O=c1cc(-c2ccccc2)n2c(SCc3cccc([N+](=O)[O-])c3)nnc2[nH]1,.,-,.,.,-
CCN(c1ccccc1)S(=O)(=O)c1cnc[nH]1,-,-,-,34,-
O=C(Nc1cccc([N+](=O)[O-])c1)Nc1cnccn1,-,38,-,-,-
Cc1ccc(-c2c[n+](Cc3ccc(Cl)cc3)c3n2CCC3)cc1,-,-,-,-,-
O=C(c1ccccc1)N1CCCCC(Cl)C1=O (stereo not drawn),-,-,-,31,-
COc1ccc(S(=O)(=O)N(CCc2ccccc2)CC(=O)Nc2cc(C)ccc2C)cc1,.,-,.,.,-
Cc1cccc([N+](=O)[O-])c1NC(=O)COC(=O)C1CC2CCCC(C1)C2=O (stereo not drawn),-,-,-,-,-
SMILES,D2 ag-1,D2 ag-2,D2 PAM-1,D2 antag,D2 PAM-2
O=C(Nc1ccccc1)Nc1cccc2cccnc12,-,-,-,-,34
Cc1ccc(/C=N/NC(=O)CSc2nnc(-c3ccccc3)n2-c2ccc(Cl)cc2)o1,-,-,54,-,-
COc1ccc(S(=O)(=O)N2CCCCCC2)cc1C(=O)N1CCN(c2ccc(F)cc2)CC1,-,.,-,.,.
COc1cccc(CN(C)C(=O)CNC(=O)c2cccs2)c1OC,-,-,-,38,-
COc1ccc(NS(=O)(=O)c2ccc(C)c(NC(=O)NC3CCCCC3)c2)cc1,-,-,-,33.5,-
O=C(Cn1c(=O)c2cccn2c2cccnc21)NCCCN1CCN(c2ccc(F)cc2)CC1,-,-,-,54,-

# Screening results from PubChem.
